Activity calls are given as the source filed them. How the source made its calls: active means hit-call score of the fitted dose curve at least 0.9, where 1 is the maximum; inactive means score below 0.9.
Columns and labels:
[1] = ATG_CRE_CIS: Attagene CIS-FACTORIAL HepG2 Assay for human cAMP Responsive Element (CRE) binding protein 3 (AID 2282926); conditions: HepG2 CRE cis-reporter, Attagene multiplexed mRNA; actives raise or lower the signal
Method in brief: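 We dosed HepG2 cells bearing multiple cis-promoter reporter units for 24 h and measured reporter mRNA by RT-PCR with capillary electrophoresis detection. Bidirectional concentration-response fitting used DMSO as negative control.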

[2] = target: CCAAT/enhancer-binding protein beta (Homo sapiens) (UniProt P17676); assay: ATG_C_EBP_CIS: Attagene CIS-FACTORIAL HepG2 Assay for human CCAAT/Enhancer Binding Protein (C/EBP) beta (AID 2282927); conditions: HepG2 Attagene cis-factorial transcription factor reporter; actives raise or lower the signal
Method in brief: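 Chemical-treated HepG2 cells (24 h) bearing cis-regulated reporter constructs were processed for total RNA, then reverse transcription, PCR amplification, fluorescent primer extension and fragment analysis; gain- and loss-of-signal were fitted against DMSO.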

[3] = ATG_CMV_CIS: Attagene CIS-FACTORIAL HepG2 Assay for human CMV (Internal Marker) (AID 2282928); conditions: HepG2 CMV promoter reporter, transcription factor profiling; actives raise or lower the signal;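 further: endpoint acts as a background internal control marker rather than a target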
Method in brief: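 After transient transfection of HepG2 with reporter transcription units driven by cis-regulatory promoters, cells receive test chemical for 24 h. Labeled reporter amplicons, digested with HpaI, are sized and quantified by capillary electrophoresis against DMSO.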

[4] = ATG_DR4_LXR_CIS: Attagene CIS-FACTORIAL HepG2 Assay for human Liver X Receptor (LXR), DR4 submotif (AID 2282929); conditions: HepG2 Attagene DR4 cis-reporter, mRNA transcription; actives raise or lower the signal
Method in brief: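 Endogenous factor activity at a DR4 cis-element is read as reporter mRNA in transiently transfected HepG2 cells. Exposure lasts 24 h; transcripts are amplified, fluorescently labelled and sized by capillary electrophoresis, with DMSO as baseline.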

[5] = target: Aryl hydrocarbon receptor (Homo sapiens) (UniProt P35869); assay: ATG_Ahr_CIS: Attagene CIS-FACTORIAL HepG2 Assay for human Aryl Hydrocarbon Receptor (Ahr) (AID 2282930); conditions: HepG2 AhR cis-factorial reporter transcription; actives raise or lower the signal
Method in brief: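 Following 24 h of chemical dosing, transfected HepG2 liver cells with cis-driven reporter units were lysed for RNA; reporter mRNA was quantified via RT-PCR and capillary electrophoresis, and responses fitted bidirectionally from DMSO.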

[6] = ATG_AP_1_CIS: Attagene CIS-FACTORIAL HepG2 Assay for human Activator Protein 1 (AP-1) (AID 2282931); conditions: HepG2 Attagene cis-factorial AP-1 reporter mRNA; actives raise or lower the signal
Method in brief: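 Fluorescence of labelled PCR fragments separated by capillary electrophoresis gives reporter mRNA levels. HepG2 with transfected cis-regulated reporter units, 24 h exposure; DMSO serves as baseline for bidirectional curve fits.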

[7] = ATG_AP_2_CIS: Attagene CIS-FACTORIAL HepG2 Assay for human Activator Protein 2 (AP-2) (AID 2282932); conditions: HepG2 AP-2 cis-reporter, Attagene transcription factor profiling; actives raise or lower the signal
Method in brief: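 HepG2 cells were transiently transfected with multiple cis-promoter reporter transcription units and dosed for 24 h. Reporter mRNA was measured by RT-PCR with capillary electrophoresis fluorescence; bidirectional fits relative to DMSO baseline.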

[8] = ATG_BRE_CIS: Attagene CIS-FACTORIAL HepG2 Assay for human Bone Morphogenetic Protein (BMP) Response Element (BRE) (AID 2282933); conditions: HepG2 BMP response element reporter, Attagene transcription factor profiling; actives raise or lower the signal
Method in brief: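 Read-out: reporter mRNA induction quantified by RT-PCR and capillary electrophoresis after 24 h chemical exposure of transfected HepG2 cells. Endogenous factor activity on the BMP response element; gain or loss fitted against DMSO baseline.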

[9] = target: Retinoic acid receptor alpha (Homo sapiens) (UniProt P10276); assay: ATG_DR5_RAR_CIS: Attagene CIS-FACTORIAL HepG2 Assay for human Retinoic Acid Receptor Alpha (RARE), DR5 submotif (AID 2282934); conditions: HepG2 Attagene cis-factorial RARE DR5 reporter, mRNA; actives raise or lower the signal;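 on AC50: reporter responds to endogenous RAR alpha beta and gamma in HepG2 not RARA alone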
Method in brief: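 Transfected HepG2 reporter cells are exposed to chemicals for 24 h. Then RNA is extracted and the DR5 element reporter transcript is measured by RT-PCR and capillary electrophoresis, with bidirectional curve fitting relative to DMSO.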

[10] = target: Transcription factor E2F1 (Homo sapiens) (UniProt Q01094); assay: ATG_E2F_CIS: Attagene CIS-FACTORIAL HepG2 Assay for human E2F Transcription Factor 1 (AID 2282935); conditions: HepG2 Attagene cis-reporter, E2F reporter RNA transcripts; actives raise or lower the signal
Method in brief: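 HepG2 cells transiently transfected with multiplexed cis-element reporter units, dosed for 24 h. Reporter mRNA measured by RT-PCR, 6-FAM primer-extension labeling, HpaI digestion and capillary electrophoresis; bidirectional fit versus DMSO baseline.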

[11] = ATG_E_Box_CIS: Attagene CIS-FACTORIAL HepG2 Assay for human Enhancer Box (E-box) (AID 2282936); conditions: HepG2 E-box cis-reporter transcription, actives raise or lower the signal
Method in brief: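 HepG2 cells transiently transfected with multiplexed cis-element reporter units sensing endogenous transcription factor activity; 24 h compound exposure. Reporter mRNA measured by RT-PCR, 6-FAM primer extension, HpaI digestion and capillary electrophoresis; bidirectional fit versus DMSO.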

[12] = ATG_M_61_CIS: Attagene CIS-FACTORIAL HepG2 Assay for M61 Transcription Factor (Internal Marker) (AID 2282937); conditions: HepG2 Attagene CIS-FACTORIAL M61 internal marker reporter; actives raise or lower the signal
Method in brief: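 This endpoint serves as an internal background control within a multiplexed HepG2 cis-reporter panel. Cells are exposed for 24 h; reporter mRNA is amplified, fluorescently labelled and sized by capillary electrophoresis, with DMSO as negative control.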

[13] = ATG_EGR_CIS: Attagene CIS-FACTORIAL HepG2 Assay for human Early Growth Response 1 (EGR1) (AID 2282938); conditions: HepG2 Attagene CIS-FACTORIAL EGR reporter mRNA; actives raise or lower the signal
Method in brief: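 HepG2, transient MRTU transfection (cis promoters), 24 h compound. RNA → RT (oligo-dT) → PCR → 6-FAM labelling → HpaI cut → CE fluorescence. Bidirectional fit, DMSO baseline.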

[14] = ATG_M_19_CIS: Attagene CIS-FACTORIAL HepG2 Assay for M19 Transcription Factor (Internal Marker) (AID 2282939); conditions: HepG2 Attagene CIS-FACTORIAL M19 internal marker reporter; actives raise or lower the signal
Method in brief: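 Readout: fluorescent reporter-transcript fragments by capillary electrophoresis after RT-PCR. Human HepG2 liver cells carried transfected MRTU constructs reporting endogenous transcription-factor activity; exposure 24 h. Gain or loss of signal fitted relative to DMSO.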

[15] = ATG_ERE_CIS: Attagene CIS-FACTORIAL HepG2 Assay for Estrogen Response Element (ERE) (AID 2282940); conditions: HepG2 ERE cis-reporter, Attagene RNA transcript; actives raise or lower the signal
Method in brief: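 Readout: reporter mRNA induction by RT-PCR, FAM-labelled primer extension, HpaI digestion and capillary electrophoresis, 24 h after dosing transfected HepG2 cells. Endogenous transcription factors act on cis-element-regulated reporters. Gain or loss fitted against DMSO.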

[16] = ATG_Ets_CIS: Attagene CIS-FACTORIAL HepG2 Assay for human Erythroblast Transformation Specific (ETS) (AID 2282941); conditions: HepG2 ETS cis-reporter transcription, actives raise or lower the signal
Method in brief: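 Human HepG2 hepatoma cells were transiently transfected with promoter-driven reporter constructs and treated for 24 hours. Reporter transcripts were quantified by RT-PCR with fluorescent primer extension; bidirectional curve fitting used DMSO as reference.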

[17] = target: Hepatocyte nuclear factor 3-beta (Homo sapiens) (UniProt Q9Y261); assay: ATG_FoxA2_CIS: Attagene CIS-FACTORIAL HepG2 Assay for human Forkhead box A2 (FOXA2) (AID 2282942); conditions: HepG2 cis-reporter transcription factor activity, 24 h; actives raise or lower the signal
Method in brief: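 Cells: HepG2, transient multiplex reporter transfection. Exposure 24 h. Detection: reporter-specific RT-PCR, fluorescent labelling, restriction digest, capillary electrophoresis. Analysis: bidirectional curve fit, DMSO as negative control.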

[18] = ATG_FoxO_CIS: Attagene CIS-FACTORIAL HepG2 Assay for human Forkhead box O (FoxO) (AID 2282943); conditions: HepG2 Attagene cis-reporter, FoxO element, mRNA; actives raise or lower the signal
Method in brief: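 24 h chemical exposure, HepG2 with transient cis-MRTU transfection. RNA extraction, oligo(dT) RT, reporter-specific PCR, primer-extension labelling, HpaI digestion, CE fragment analysis; bidirectional fit, DMSO baseline.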

[19] = ATG_GATA_CIS: Attagene CIS-FACTORIAL HepG2 Assay for human GATA Binding Protein (AID 2282944); conditions: HepG2 GATA cis-element reporter, Attagene multiplex mRNA; actives raise or lower the signal
Method in brief: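 Read-out: fluorescent reporter mRNA fragments resolved by capillary electrophoresis after RT-PCR. Human liver HepG2 cells carried transiently transfected cis-regulated reporter constructs; chemicals incubated 24 h; gain or loss of signal fitted relative to DMSO.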

Measured: AC50

Chain of CCAAT/enhancer-binding protein beta (Homo sapiens) (P17676 whole entry, looked up, the tested form may be a part): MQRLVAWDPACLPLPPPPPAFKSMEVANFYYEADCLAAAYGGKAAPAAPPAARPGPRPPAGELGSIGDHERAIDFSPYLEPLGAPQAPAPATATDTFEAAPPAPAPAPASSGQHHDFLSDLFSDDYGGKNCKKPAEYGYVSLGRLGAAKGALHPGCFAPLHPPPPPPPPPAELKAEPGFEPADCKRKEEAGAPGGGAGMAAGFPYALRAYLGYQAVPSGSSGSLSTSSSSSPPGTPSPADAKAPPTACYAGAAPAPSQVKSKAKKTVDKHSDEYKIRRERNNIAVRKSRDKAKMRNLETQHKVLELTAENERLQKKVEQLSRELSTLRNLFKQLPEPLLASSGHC
Chain of Hepatocyte nuclear factor 3-beta (Homo sapiens) (Q9Y261 whole entry, looked up): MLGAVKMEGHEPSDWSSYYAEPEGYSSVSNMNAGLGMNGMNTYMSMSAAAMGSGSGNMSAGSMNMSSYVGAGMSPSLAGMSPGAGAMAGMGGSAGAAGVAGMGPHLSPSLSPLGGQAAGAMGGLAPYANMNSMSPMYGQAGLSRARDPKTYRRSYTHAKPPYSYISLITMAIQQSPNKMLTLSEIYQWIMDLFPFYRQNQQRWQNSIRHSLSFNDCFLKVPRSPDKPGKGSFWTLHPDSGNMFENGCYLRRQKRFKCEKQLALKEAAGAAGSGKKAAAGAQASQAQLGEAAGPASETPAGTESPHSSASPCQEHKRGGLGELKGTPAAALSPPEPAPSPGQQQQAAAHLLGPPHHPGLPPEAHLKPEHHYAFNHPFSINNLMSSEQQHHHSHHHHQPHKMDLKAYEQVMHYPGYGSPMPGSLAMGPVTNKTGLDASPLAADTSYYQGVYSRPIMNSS
Chain of Transcription factor E2F1 (Homo sapiens) (Q01094 whole entry, looked up): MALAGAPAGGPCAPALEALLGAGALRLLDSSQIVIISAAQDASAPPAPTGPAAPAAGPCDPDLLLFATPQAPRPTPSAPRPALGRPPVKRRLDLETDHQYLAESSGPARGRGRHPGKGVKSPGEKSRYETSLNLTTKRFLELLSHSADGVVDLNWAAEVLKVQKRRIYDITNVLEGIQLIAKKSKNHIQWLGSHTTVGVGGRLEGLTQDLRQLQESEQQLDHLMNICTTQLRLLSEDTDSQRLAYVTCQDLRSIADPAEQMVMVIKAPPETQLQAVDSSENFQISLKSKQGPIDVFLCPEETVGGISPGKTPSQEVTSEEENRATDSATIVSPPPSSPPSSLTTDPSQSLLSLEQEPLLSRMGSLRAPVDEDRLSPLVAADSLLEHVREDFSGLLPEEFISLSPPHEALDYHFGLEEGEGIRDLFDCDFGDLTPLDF
Chain of Retinoic acid receptor alpha (Homo sapiens) (P10276 whole entry, looked up): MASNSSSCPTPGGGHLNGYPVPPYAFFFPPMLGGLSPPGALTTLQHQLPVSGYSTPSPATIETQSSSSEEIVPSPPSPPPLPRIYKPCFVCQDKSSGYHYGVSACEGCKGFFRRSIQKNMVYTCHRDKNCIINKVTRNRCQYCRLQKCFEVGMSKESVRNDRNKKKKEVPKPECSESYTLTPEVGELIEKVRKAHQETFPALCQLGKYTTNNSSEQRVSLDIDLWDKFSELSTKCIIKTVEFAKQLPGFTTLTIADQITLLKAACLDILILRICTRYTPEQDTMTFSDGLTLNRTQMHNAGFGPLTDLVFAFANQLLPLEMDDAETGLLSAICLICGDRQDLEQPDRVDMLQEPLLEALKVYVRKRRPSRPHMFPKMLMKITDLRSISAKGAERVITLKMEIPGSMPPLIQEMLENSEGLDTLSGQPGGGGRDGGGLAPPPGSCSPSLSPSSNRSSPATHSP
Chain of Aryl hydrocarbon receptor (Homo sapiens) (P35869 whole entry, looked up): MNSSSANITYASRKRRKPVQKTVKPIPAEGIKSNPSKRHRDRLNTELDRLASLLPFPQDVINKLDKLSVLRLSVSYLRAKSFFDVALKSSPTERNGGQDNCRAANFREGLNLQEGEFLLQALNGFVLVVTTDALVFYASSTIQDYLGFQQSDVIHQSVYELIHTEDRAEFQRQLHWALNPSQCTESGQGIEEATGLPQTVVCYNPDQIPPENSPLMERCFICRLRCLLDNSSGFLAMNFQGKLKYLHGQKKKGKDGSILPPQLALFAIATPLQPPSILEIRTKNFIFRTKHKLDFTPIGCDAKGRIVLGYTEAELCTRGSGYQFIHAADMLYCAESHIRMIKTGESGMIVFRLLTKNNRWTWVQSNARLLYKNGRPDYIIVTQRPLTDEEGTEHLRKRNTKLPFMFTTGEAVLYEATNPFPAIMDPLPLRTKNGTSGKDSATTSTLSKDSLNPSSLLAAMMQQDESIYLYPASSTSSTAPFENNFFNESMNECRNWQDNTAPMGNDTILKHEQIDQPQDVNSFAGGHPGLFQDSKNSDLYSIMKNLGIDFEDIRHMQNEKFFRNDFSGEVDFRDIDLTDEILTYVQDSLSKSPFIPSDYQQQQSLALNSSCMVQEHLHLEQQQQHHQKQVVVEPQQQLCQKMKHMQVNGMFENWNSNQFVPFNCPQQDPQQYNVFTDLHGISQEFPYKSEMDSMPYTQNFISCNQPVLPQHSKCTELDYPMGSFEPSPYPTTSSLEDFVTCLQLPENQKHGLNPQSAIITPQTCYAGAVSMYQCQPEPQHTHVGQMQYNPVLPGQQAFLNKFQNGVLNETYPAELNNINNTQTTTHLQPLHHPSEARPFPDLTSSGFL

O=C1c2ccccc2C(=O)c2cc(S(=O)(=O)O)ccc21
inactive: all assays above

CN(C)Cc1cc(CN(C)C)c(O)c(CN(C)C)c1
not listed: [5] | [13] | [15]
inactive: all other assays above

Cc1c(C(=O)c2c[nH]n(C)c2=O)ccc(S(C)(=O)=O)c1C1=NOCC1
not listed: [4] | [8]
inactive: all other assays above

O=C1CCCCC1C1CCCCC1 (stereo not given)
not listed: [2] | [3]
inactive: all other assays above

CC1(C)CCC[C@]2(C)[C@H]3CC(=O)O[C@]3(C)CC[C@@H]12
not listed: [11]
inactive: all other assays above

CC1CC(=O)CC(C)(C)C1 (stereo not given)
not listed: [4]
inactive: all other assays above

CC(=O)OC1CCCCC1C(C)(C)C (stereo not given)
not listed: [11] | [14]
inactive: all other assays above

O=C(O)c1cc(O)c2ccccc2c1O
active: [4] 42.5 µM | [5] 30.5 nM | [9] 22.8 µM | [10] 59.1 µM | [11] 8.86 µM | [15] 0.513 µM | [16] 57.9 µM | [18] 52 µM
not listed: [2] | [8]
inactive: all other assays above

CCCCCOC(=O)CCCCC
not listed: [2] | [4] | [7] | [15]
inactive: all other assays above

CCOC(=O)OC(=O)OCC
not listed: [7]
inactive: all other assays above

C/C=C/C=C/CCCCCCCO
active: [4] 183 µM | [6] 127 µM
not listed: [7] | [8] | [11] | [13]
inactive: all other assays above

O=C(Oc1ccccc1)c1ccccc1C(=O)Oc1ccccc1
active: [6] 46.3 µM
not listed: [14] | [19]
inactive: all other assays above

CC12CCC(CC1)C(C)(C)O2
not listed: [2] | [13]
inactive: all other assays above

CC=CC(=O)OCC(C)C
not listed: [5] | [15]
inactive: all other assays above

COC(OC)(C(=O)c1ccccc1)c1ccccc1
active: [4] 49.8 µM | [13] 35.1 µM | [15] 2.01 µM
not listed: [5] | [7]
inactive: all other assays above

COC(=O)c1ccccc1C
not listed: [13] | [14] | [17]
inactive: all other assays above

CC(C=O)c1ccccc1 (stereo not given)
not listed: [3] | [5] | [13]
inactive: all other assays above

CCCCCCCCCCCCC
not listed: [5] | [8]
inactive: all other assays above

CCc1cccc(C)c1N
not listed: [4]
inactive: all other assays above

CO[Si](CCCS)(OC)OC
active: [15] 68.7 µM
not listed: [11]
inactive: all other assays above
